Bioassay records (PubChem)
In the library only some 19% were active in any assay of this set; here they are far more common.
TDP1 cell CPT – DT40-hTDP1 cell growth loss with CPT. hit rate 12% among 420,000. chicken DT40 Tdp1-/-;hTDP1 cells + 20 nM CPT, ATP luminescence, 48 h. Potency, µM (series often up to 46.2 µM), usual class: inhibitors. AID 686979; note: nearly all actives have a fitted effect of over 55% in size
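Chicken DT40 Tdp1-/- cells stably complemented with human TDP1 were seeded at 400 cells/well in medium containing 20 nM camptothecin, exposed to pin-transferred compounds, and grown at 37 °C for at least 48 hr. Viability was read as ATP luminescence.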
IL1B secr inh – inflammasome signaling inhibition, IL-1 beta readout | AID 743279 | THP-1 LPS/ATP IL-1B secretion, AlphaLISA, 16 h; hits give low values | hit rate 4.7% among 360,000 | activity change, % at 57.5 µM; in the data active = activity change below about -50%; inconclusive = mostly about -30% to -49%
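Secreted IL-1B measured by AlphaLISA bead assay after 16 h compound exposure of THP-1 cells; compounds (final up to 57.5 uM) added 1 h before LPS (250 ng/mL) and ATP (1.25 mM) stimulation; lower signal means less secretion.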
HT1080-NT tox – kills 2HG-producing HT-1080-NT fibrosarcoma cells; HT-1080-NT fibrosarcoma viability, CellTiter-Glo ATP luminescence, 48 h; Potency, µM (highest dose often 46.1 µM), actives largely listed as cytotoxic; hit rate 1.6% among 360,000; AID 686970;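 note: NT is the 2HG producing partner of a matched IDH1 knockdown line; nearly all actives have a fitted effect of over 55% in size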
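HT-1080-NT fibrosarcoma cells (2HG-overproducing), 750 cells/well in RPMI with 5% FBS, dosed after 2 h and incubated 48 h at 37C. CellTiter-Glo luminescence normalized to DMSO and no-cell wells; concentration-response curves fitted and classed.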
TDP1 cell noCPT – qHTS for Inhibitors of human tyrosyl-DNA phosphodiesterase 1 (TDP1): qHTS in cells in absence of CPT. hit rate 15% among 420,000. Potency, µM (titrated, usually from 46.2 µM), hits mostly inhibitors. DT40 Tdp1-/- hTDP1 cells, no CPT, ATP luminescence, 48 h; note: nearly all actives have a fitted effect of over 55% in size
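Seeded 400 DT40-hTDP1 cells/well (vehicle DMSO, no 20 nM CPT); pinned compounds; ≥48 hr at 37 °C; CellTiter-Glo luminescence as viability measure.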
HT1080 IDH1KD tx – toxicity to HT-1080 IDH1 knockdown cells (counter line); HT-1080 IDH1 knockdown viability, ATP luminescence, 48 h; Potency, µM (highest dose often 46.1 µM), usual class: cytotoxic; hit rate 2% among 360,000; AID 686971
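Using the IDH1-knockdown HT-1080 line run in the same batch and compound series as the NT line, viability after 48 h at 37 °C was determined by CellTiter-Glo luminescence and expressed as % activity.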
Numbers stand for hits; . = inactive; ? = inconclusive; / = no result shown; [ ] = another dose, or the depositor's remark. Unless noted, calls come from the whole dose curve; as a rule, active = well fitted curve in the direction sought with a large enough effect; inconclusive = small, poorly fitted or top-dose-only effect, or another doubt; inactive = no such curve, though single readings can be large; an effect the other way counts as inactive or inconclusive.

SMILES	TDP1 cell CPT	IL1B secr inh	HT1080-NT tox	TDP1 cell noCPT	HT1080 IDH1KD tx
Cc1nn(-c2ccc(N3CCOCC3)nn2)c(C)c1CCC(=O)NCc1ccc(F)cc1	?	.	.	.	.
COc1cccc(CSC(C(=O)O)c2ccccc2)c1 (stereo unspecified)	.	.	.	.	.
CC1(C(=O)NS(=O)(=O)c2ccc(F)cc2F)CCN1C(=O)c1ccccc1 (stereo unspecified)	.	.	.	.	?
O=c1cc(CSc2ccccc2)[nH]c2ccc(F)cc12	11.6µM	/	/	16.4µM	/
O=C(c1ccccc1)c1cc2ccc(O)cc2oc1=O	?	.	?	.	?
NC(N)=NCC(O)CN(c1ccccc1)c1ccccc1 (stereo unspecified)	?	-82	.	15µM	.
Oc1ccc(CNCC2COc3ccccc3O2)cc1 (stereo unspecified)	.	.	.	?	.
COCCn1c(=O)c(-c2cccs2)nc2cnc(N(C)C)nc21	.	/	/	.	/
Cc1ccc(-n2c(Cl)c(Cl)nc(Cl)c2=O)cc1	0.29µM	-97	2.6µM	0.92µM	2.9µM
CCn1c(SCC(=O)c2ccc(O)c(O)c2)nnc1-c1ccc(C)cc1	23µM	.	.	?	.
O=C(Nc1nc2ccccc2[nH]1)c1ccc(Cl)c([N+](=O)[O-])c1	?	.	.	?	.
O=C(CCSc1ccc(Br)cc1)Nc1cccnc1	.	.	.	23µM	.
CC1=NN(C(=O)c2ccc(C)o2)C(O)(c2ccccc2)C1 (stereo unspecified)	4.61µM	.	.	4.61µM	.
COc1ccc(-c2noc(-c3ccc(N4CCN(c5ccccc5)CC4)c([N+](=O)[O-])c3)n2)cc1	?	/	/	.	/
O=C(NCCN1CCN(c2cccc(Cl)c2)CC1)c1ccc(CSc2nc3ccncc3[nH]2)cc1	?	-63	?	?	?
O=C(Nc1ccc2c(c1)OCCO2)c1cc2sccc2n1Cc1ccc(F)cc1	?	/	.	?	.
COc1ccc(C2CC23N=C(c2ccccc2)OC3=O)cc1 (stereo unspecified)	18µM	?	.	?	.
N#Cc1cc([N+](=O)[O-])ccc1NC(=O)COC(=O)C1CCC(=O)N1 (stereo unspecified)	.	.	.	.	.
COc1cc2c(NC3CCN(C)CC3)nc(N3CCCCC3)nc2cc1OCCOCCN(C)C	11.2µM	/	/	?	/
CCOc1cc(/C=N/NC(=O)c2ccccc2-n2cccc2)ccc1O	?	.	?	?	?
COc1cccc(NC(=O)c2cnc(SCC(=O)N3CCOCC3)n(C)c2=O)c1	15µM	/	/	15µM	/
S=C(NCC1CCCO1)N1CCN(c2nc(-c3ccccc3)cs2)CC1 (stereo unspecified)	?	-57.9	.	?	.
O=C(CN1CCCC1)N/N=C/c1c(O)ccc2ccccc12	?	.	?	?	16µM
COc1ccccc1C(=O)Nc1c(C(=O)Nc2ccccc2F)oc2ccccc12	21µM	/	/	26µM	/
CCOC(=O)c1cc(S(=O)(=O)N2CCN(c3cccc(C)c3)C(C)C2)[nH]n1 (stereo unspecified)	16µM	/	/	23µM	/
SMILES	TDP1 cell CPT	IL1B secr inh	HT1080-NT tox	TDP1 cell noCPT	HT1080 IDH1KD tx
O=C1/C(=C\c2ccc(-c3ccccc3[N+](=O)[O-])o2)C(c2ccccc2)=NN1c1ccccc1	.	.	.	.	.
COc1cccc(C#CC2=CC(=O)C[C@H](c3ccc(F)cc3)C2)c1	13µM	-93.1	?	8.2µM	?
C1=C(CCNc2ncnc3c2[nH]c2ccccc23)CCCC1	0.73µM	-84	26µM	0.41µM	26µM
O=C(Nc1nc(-c2ccccc2)cs1)C1CCCN(S(=O)(=O)c2cccc([N+](=O)[O-])c2)C1 (stereo unspecified)	21µM	.	.	?	.
Cc1ccc(C)c(C(C)NC(=S)NCc2ccc(F)cc2)c1 (stereo unspecified)	23.1µM	.	?	?	?
CCOC(=O)c1ccc(N2CCOCC2)c(NC(=O)c2nccnc2C(=O)O)c1	.	.	.	.	.
CC(C)C(CCNC1CCN(C)CC1)c1ccc(Cl)cc1 (stereo unspecified)	4.6µM	-52	?	3.3µM	?
CCOC(=O)[C@]12CCC=C1N(Cc1ccc(Cl)cc1Cl)C(=O)[C@H](CC(=O)NCc1ccc(C)o1)C2	?	/	?	18µM	?
COc1ccc(-c2nc3ccc(C)cn3c2Cc2cccc(Cl)c2)cc1OC	?	.	?	18µM	18µM
CC(C)(C)c1ccc(-n2ncc3c2CCCC3NC(=O)c2ccco2)cc1 (stereo unspecified)	21µM	.	.	15µM	.
OC[C@H]1O[C@@H](n2cnc3c(NCc4ccco4)ncnc32)[C@H](O)[C@@H]1O	2.31µM	.	5.8µM	2.06µM	6.51µM
CC(C)(CO)Nc1nc(N2CCCC2)nc(N2CCCC2)n1	?	.	.	21µM	.
Cc1ccc(C(=O)Nc2c(C)cc(-c3ccccc3)oc2=O)cc1	.	.	.	.	.
O=C(CCCN1C(=O)/C(=C/c2ccccc2Cl)SC1=S)N1CCOCC1	?	?	.	16.4µM	.
C[C@H]1CN=C(Nc2ccccc2)N1CC1CCCCC1	?	.	.	?	.
COCCNC(=O)CCn1c(=O)[nH]c2cc(OC)c(OC)cc2c1=O	.	/	/	.	/
O=C(CN1C(=O)CCS(=O)(=O)c2ccccc21)Nc1cccc(F)c1	.	.	.	.	.
Cc1ccc(-n2nc3c(=O)n(CC(=O)NCCc4ccco4)nc(C)c3c2C)cc1	?	.	.	.	.
Cc1ccc(CS(=O)(=O)CCC(=O)NCc2ccccc2Cl)cc1	.	.	.	.	.
C[C@H]1CCCCO[C@H](CN(C)Cc2ccncc2)[C@@H](C)CN([C@@H](C)CO)C(=O)c2cc(NS(=O)(=O)c3ccccc3)ccc2O1	.	.	.	?	.
COc1ccc(CNC(=O)CN(c2cc(C(F)(F)F)ccc2Cl)S(C)(=O)=O)cc1	.	/	/	?	/
O=C(NC(NC(=S)Nc1cccc(Cl)c1)C(Cl)(Cl)Cl)OCc1ccccc1 (stereo unspecified)	?	?	?	18µM	?
Cc1ccc2c(c1)ncc[n+]2CC(=O)c1ccc(Cl)cc1Cl	.	/	/	.	/
Cc1cc(Cl)c(C)c(S(=O)(=O)Oc2ccccc2NC(=O)CCC(=O)O)c1Cl	.	.	.	.	.
CCOC(=O)C(=CNc1cc(C)ccn1)C(=O)OCC	.	.	.	?	.
